Results filed as inconclusive are left out. Activity calls are given as the source filed them. Unless noted, calls come from the whole dose curve.
Legend:
[1] = Nuclear factor erythroid 2-related factor 2/antioxidant responsive element (Nrf2/ARE) small molecule agonists: qHTS cell viability counter screen in human keratinocytes (AID 1919968; active = well fitted curve in the direction sought with a large enough effect in the repeat runs; an effect the other way counts as inactive or inconclusive; note: nearly all actives have a fitted effect of over 55% in size; note: potency is the fitted concentration of half-maximal effect)
Outline: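 KeratinoSens cells (HaCaT keratinocytes stably carrying an ARE-luciferase reporter) were seeded at 1,500 cells/well and rested 5 h at 37 C/5% CO2. They were then exposed to compounds in DMSO for 23 h. Viability was read by CellTiter-Fluor fluorescence after 1 h.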

[2] = Nuclear factor erythroid 2-related factor 2/antioxidant responsive element (Nrf2/ARE) small molecule agonists: luciferase reporter gene qHTS assay in human keratinocytes (AID 1919969); note: nearly all actives have a fitted effect of over 35% in size; note: potency is the fitted concentration of half-maximal effect
[3] = target: Gonadotropin-releasing hormone receptor (Homo sapiens) (UniProt P30968); experiment: Human gonadotropin-releasing hormone receptor (GnRHR) small molecule agonists, calcium flux assay in GnRHR-HEK293 cells (AID 1920063); note: nearly all actives have a fitted effect of over 35% in size
Outline: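 HEK293 cells stably expressing human GnRHR were plated 18 h at 37 °C, loaded with calcium dye 1 h at 37 °C, then given compound in agonist mode; fluorescence (Ex/Em 480/540) read kinetically for 3 min at 1 s intervals.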

[4] = target: KiSS-1 receptor (Homo sapiens) (UniProt Q969F8); experiment: Human kisspeptin (KISS1R) small molecule agonists, calcium flux assay in KISS1R-HEK293 cells (AID 1920064; active = well fitted curve in the direction sought with a large enough effect in the repeat runs; an effect the other way counts as inactive or inconclusive)
Outline: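 HEK293 cells stably expressing human KISS1R were plated 18 h at 37 °C, loaded with calcium dye for 1 h at 37 °C, then given compound by pin tool. Fluorescence (Ex/Em 480/540) was read kinetically for 3 min.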

[5] = G protein-coupled receptor (GPCR) small molecule agonists, calcium flux assay: HEK293 wild type cell line counter screen (AID 1920065)
Outline: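 Cells were plated and cultured 18 h at 37 C/5% CO2, then loaded with calcium dye for 1 h at 37 C. Compounds in DMSO were pin-transferred in agonist mode, and fluorescence (Ex/Em 480/540) was read kinetically for 3 min at 1 s intervals.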

[6] = p53 small molecule agonists, cell-based qHTS assay with rat liver microsomes (AID 1963578)
Outline: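 Read-out is beta-lactamase reporter fluorescence (LiveBLAzer, 2 h, room temperature, dark) in p53RE-bla cells treated 16 h at 37 C with compound, rat liver microsomes and NADPH, both 0.5 mg/mL final.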

[7] = p53 small molecule agonists, cell-based qHTS assay (AID 1963582; active = well fitted activation curve with a large enough effect in the signal ratio in the repeat runs, not every such curve was filed as active; the % refers to the signal ratio; note: potency is the fitted concentration of half-maximal effect)
Outline: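 p53RE-bla beta-lactamase reporter cells rested 5 h at 37 C/5% CO2, then received compounds in DMSO by pin transfer and were incubated 16 h at 37 C. LiveBLAzer B/G FRET substrate was loaded for 2 h at room temperature before fluorescence reading.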

[8] = target: 5-hydroxytryptamine receptor 2A (Homo sapiens) (UniProt P28223); experiment: 5-hydroxytryptamine receptor 2A (HTR2A) small molecule agonists, cell-based qHTS assay (AID 1963587); note: nearly all actives have a fitted effect of over 30% in size; note: potency is the fitted concentration of half-maximal effect
Outline: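 Kinetic calcium-flux fluorescence (2 min, 1 sec intervals) after compound addition in agonist mode. HTR2A-CHO cells were cultured 18 h, then dye-loaded 1 h at 37 C.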

[9] = target: Muscarinic acetylcholine receptor M1 (Homo sapiens) (UniProt P11229); experiment: Cholinergic receptor muscarinic 1 (CHRM1) small molecule antagonists, cell-based qHTS assay (AID 1963588); note: nearly all actives have a fitted effect of over 40% in size
Outline: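 CHRM1-CHO calcium-flux assay, antagonist mode. Cells were seeded 18 h, dye-loaded 1 h at 37 C and given compound for 5 min at RT, then acetylcholine was added at 50nM. FDSS fluorescence was read 3 min; 15 concentrations, three runs.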

[10] = target: Muscarinic acetylcholine receptor M1 (Homo sapiens) (UniProt P11229); experiment: Cholinergic receptor muscarinic 1 (CHRM1) small molecule agonists, cell-based qHTS assay (AID 1963589); note: nearly all actives have a fitted effect of over 35% in size
Outline: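 CHO cells stably expressing human CHRM1, seeded 18 h at 37 C/5% CO2, dye-loaded 1 h at 37 C, then given compound in agonist mode; intracellular calcium fluorescence read kinetically at 1 s intervals. Fifteen concentrations, three independent runs.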

[11] = cAMP Responsive Elements (CRE) small molecule agonists, cell-based qHTS assay (AID 1963590)
Outline: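 CRE-bla HEK 293T cells in DMEM with 10% dialyzed FBS, NEAA, pyruvate and 25 mM HEPES were plated 18 h at 37 C/5% CO2, then exposed to compounds in DMSO for 3 h before LiveBLAzer B/G FRET substrate addition.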

[12] = cAMP Responsive Elements (CRE) small molecule antagonists, cell-based qHTS assay (AID 1963591; active = well fitted inhibition curve with a large enough effect in the signal ratio in the repeat runs, not every such curve was filed as active; the % refers to the signal ratio; note: potency is the fitted concentration of half-maximal effect)
Outline: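 CRE-bla HEK293T cells were plated 18 h at 37 °C/5% CO2, pinned with compound in DMSO, then stimulated with NKH477 at 0.25 uM final for 3 h. LiveBLAzer B/G FRET substrate was added and plates incubated 2 h at room temperature.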

[13] = target: D(2) dopamine receptor (Homo sapiens) (UniProt P14416); experiment: Dopamine D2 receptor (DRD2) small molecule antagonists, cell-based qHTS assay (AID 1963595; active = well fitted inhibition curve with a large enough effect in the signal ratio in the repeat runs, with a control signal flat; the % refers to the signal ratio)
Outline: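 HTRF cAMP read-out at 665 and 620 nm emission (340 nm excitation). Antagonist mode: compounds were tested against 12 nM quinpirole in DRD2-HEK293 cells, with 200 nM NKH477 raising cAMP and 0.1 mM Ro20-1724 blocking its breakdown.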

[14] = p53 small molecule agonists, cell-based qHTS assay with human liver microsomes: qHTS cell viability counter screen (AID 1963579); note: nearly all actives have a fitted effect of over 45% in size; note: potency is the fitted concentration of half-maximal effect
Outline: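 Cells carrying the p53 response-element beta-lactamase reporter are treated for 16 h at 37 C with test compounds in the presence of human liver microsomes and NADPH (both 0.5 mg/mL final); ATP-based CellTiter-Glo luminescence then reports viability.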

[15] = p53 small molecule agonists, cell-based qHTS assay with rat liver microsomes: qHTS cell viability counter screen (AID 1963580); note: nearly all actives have a fitted effect of over 45% in size
Outline: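 HCT-116 p53RE-bla, 4,000 cells/well, 5 h pre-incubation; cpd + rat liver microsomes 0.5 mg/mL + NADPH 0.5 mg/mL (final); 16 h, 37 C; CellTiter-Glo, 30 min RT; luminescence.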

[16] = p53 small molecule agonists, cell-based qHTS assay: qHTS cell viability counter screen (AID 1963581); note: nearly all actives have a fitted effect of over 45% in size; note: potency is the fitted concentration of half-maximal effect
Outline: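 p53RE-bla HCT-116 cells were exposed to compounds for 16 h at 37 C; after the beta-lactamase FRET read in the same wells, CellTiter-Glo was added and luminescence (intracellular ATP) read after 30 min at room temperature.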

[17] = target: 5-hydroxytryptamine receptor 2A (Homo sapiens) (UniProt P28223); experiment: 5-hydroxytryptamine receptor 2A (HTR2A) small molecule antagonists, cell-based qHTS assay (AID 1963586); note: nearly all actives have a fitted effect of over 45% in size
Outline: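 Antagonist-mode intracellular calcium assay: DOI (4 nM) added after 5 min compound pre-incubation at room temperature to dye-loaded HTR2A-CHO cells. Fluorescence followed for 3 min, sampled every second.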

[18] = target: Beta-2 adrenergic receptor (Homo sapiens) (UniProt P07550); experiment: Adrenergic beta2 receptor (ADRB2) small molecule antagonists, cell-based qHTS assay (AID 1963592); note: series mostly up to about 92 µM; nearly all actives have a fitted effect of over 50% in size
Outline: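 Cells (CHO, stable ADRB2 overexpression) incubated 18-20hr at 37C; compounds added from DMSO; agonist mix (1nM isoproterenol, 100uM IBMX, 25uM Ro-20-1724) added; 0.5hr RT; d2-cAMP and anti-cAMP-cryptate added; 1hr RT; 665/615 nm read.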

[19] = target: D(2) dopamine receptor (Homo sapiens) (UniProt P14416); experiment: Dopamine D2 receptor (DRD2) small molecule agonists, cell-based qHTS assay (AID 1963594); note: nearly all actives have a fitted effect of over 35% in size
Outline: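 cAMP accumulation in DRD2-HEK293 cells measured by HTRF after 1 h detection; compounds added 10 min before NKH477 (200nM […]) forskolin-analogue stimulation, 30 min at room temperature, with Ro20-1724 present at 0.1 mM final.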

[20] = target: Beta-2 adrenergic receptor (Homo sapiens) (UniProt P07550); experiment: Adrenergic beta2 receptor (ADRB2) small molecule agonists, cell-based qHTS assay (AID 1963593);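 note: CHO cells stably overexpressing human ADRB2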
Outline: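 CHO cells stably over-expressing ADRB2 were plated overnight at 37C, then dosed with compounds plus a stimulation mix containing 100uM IBMX and 25uM Ro-20-1724 for 0.5hr at room temperature. cAMP was measured by HTRF competition, 1hr.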

Measured: Potency

Sequence of Muscarinic acetylcholine receptor M1 (Homo sapiens) (P11229 whole entry, looked up): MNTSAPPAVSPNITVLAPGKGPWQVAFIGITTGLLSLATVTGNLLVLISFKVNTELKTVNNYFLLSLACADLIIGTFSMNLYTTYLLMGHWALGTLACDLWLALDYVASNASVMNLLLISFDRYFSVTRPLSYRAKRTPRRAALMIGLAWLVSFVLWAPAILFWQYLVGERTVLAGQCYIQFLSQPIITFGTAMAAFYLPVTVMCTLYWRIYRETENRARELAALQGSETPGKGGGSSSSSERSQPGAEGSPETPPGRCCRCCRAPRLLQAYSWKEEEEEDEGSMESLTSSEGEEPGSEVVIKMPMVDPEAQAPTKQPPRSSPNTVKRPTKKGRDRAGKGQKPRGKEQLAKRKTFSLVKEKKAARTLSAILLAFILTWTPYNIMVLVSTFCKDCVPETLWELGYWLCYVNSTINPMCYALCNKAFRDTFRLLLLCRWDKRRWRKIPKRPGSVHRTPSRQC
Sequence of Beta-2 adrenergic receptor (Homo sapiens) (P07550 whole entry, looked up): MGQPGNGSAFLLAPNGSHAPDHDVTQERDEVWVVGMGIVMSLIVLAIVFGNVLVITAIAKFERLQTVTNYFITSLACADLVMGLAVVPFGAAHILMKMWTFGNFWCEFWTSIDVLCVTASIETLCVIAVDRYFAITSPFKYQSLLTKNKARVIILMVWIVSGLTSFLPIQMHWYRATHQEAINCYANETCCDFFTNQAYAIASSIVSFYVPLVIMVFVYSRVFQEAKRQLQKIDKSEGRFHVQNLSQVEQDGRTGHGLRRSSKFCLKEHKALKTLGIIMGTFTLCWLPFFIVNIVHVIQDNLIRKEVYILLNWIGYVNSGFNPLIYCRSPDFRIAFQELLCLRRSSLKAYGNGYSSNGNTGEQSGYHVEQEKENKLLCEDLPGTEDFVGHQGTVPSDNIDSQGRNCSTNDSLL
Sequence of 5-hydroxytryptamine receptor 2A (Homo sapiens) (P28223 whole entry, looked up): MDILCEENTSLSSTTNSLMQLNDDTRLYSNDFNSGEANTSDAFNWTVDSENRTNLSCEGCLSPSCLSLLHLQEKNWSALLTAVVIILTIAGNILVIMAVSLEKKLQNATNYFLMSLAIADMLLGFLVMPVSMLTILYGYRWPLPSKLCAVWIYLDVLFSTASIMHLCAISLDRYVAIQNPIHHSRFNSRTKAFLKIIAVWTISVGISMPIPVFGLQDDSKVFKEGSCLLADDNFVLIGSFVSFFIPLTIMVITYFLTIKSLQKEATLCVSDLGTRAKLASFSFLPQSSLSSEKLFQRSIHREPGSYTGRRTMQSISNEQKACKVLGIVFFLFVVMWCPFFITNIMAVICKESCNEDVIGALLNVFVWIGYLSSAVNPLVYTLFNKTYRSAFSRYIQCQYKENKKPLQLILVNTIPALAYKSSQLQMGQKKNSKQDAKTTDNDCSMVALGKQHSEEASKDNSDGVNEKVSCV
Sequence of KiSS-1 receptor (Homo sapiens) (Q969F8 whole entry, looked up): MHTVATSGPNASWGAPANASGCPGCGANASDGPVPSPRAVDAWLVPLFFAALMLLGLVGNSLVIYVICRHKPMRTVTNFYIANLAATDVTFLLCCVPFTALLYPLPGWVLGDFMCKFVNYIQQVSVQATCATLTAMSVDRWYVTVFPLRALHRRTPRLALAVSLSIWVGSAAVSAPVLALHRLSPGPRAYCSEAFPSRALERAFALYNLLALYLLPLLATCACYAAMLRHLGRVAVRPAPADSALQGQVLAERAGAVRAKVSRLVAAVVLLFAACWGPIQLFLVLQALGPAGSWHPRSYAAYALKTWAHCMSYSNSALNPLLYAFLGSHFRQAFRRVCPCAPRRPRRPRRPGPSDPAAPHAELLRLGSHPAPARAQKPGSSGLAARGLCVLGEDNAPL
Sequence of D(2) dopamine receptor (Homo sapiens) (P14416 whole entry, looked up): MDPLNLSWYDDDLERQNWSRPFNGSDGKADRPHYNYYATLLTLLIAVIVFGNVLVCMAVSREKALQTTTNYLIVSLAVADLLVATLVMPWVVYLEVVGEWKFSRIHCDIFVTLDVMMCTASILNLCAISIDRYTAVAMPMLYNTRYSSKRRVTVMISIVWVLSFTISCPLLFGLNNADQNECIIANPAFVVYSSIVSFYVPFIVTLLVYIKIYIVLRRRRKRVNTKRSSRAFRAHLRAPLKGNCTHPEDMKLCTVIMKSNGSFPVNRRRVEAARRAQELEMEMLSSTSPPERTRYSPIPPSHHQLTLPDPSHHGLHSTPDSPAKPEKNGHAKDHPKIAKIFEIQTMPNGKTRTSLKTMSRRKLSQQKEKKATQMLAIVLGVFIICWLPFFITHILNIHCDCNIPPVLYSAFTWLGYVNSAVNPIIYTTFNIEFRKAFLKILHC
Sequence of Gonadotropin-releasing hormone receptor (Homo sapiens) (P30968 whole entry, looked up): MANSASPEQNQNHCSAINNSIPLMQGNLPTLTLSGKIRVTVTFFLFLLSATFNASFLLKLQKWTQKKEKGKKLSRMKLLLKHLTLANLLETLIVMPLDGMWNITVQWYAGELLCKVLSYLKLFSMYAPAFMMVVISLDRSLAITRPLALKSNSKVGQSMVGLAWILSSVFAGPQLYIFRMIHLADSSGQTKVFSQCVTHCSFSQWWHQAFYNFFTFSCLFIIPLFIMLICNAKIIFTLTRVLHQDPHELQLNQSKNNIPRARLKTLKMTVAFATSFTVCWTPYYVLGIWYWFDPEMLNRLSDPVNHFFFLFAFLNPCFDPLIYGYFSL

Nc1ccc(N)c2ccccc12
active: [1] 27.3 µM | [2] 7.69 µM | [8] 7.75 µM
not listed: [14] | [15] | [16] | [17] | [18] | [19] | [20]
inactive: all other assays above

COc1nccnc1CC(C)C
not listed: [6] | [20]
inactive: all other assays above

COC(=O)C1=C(C)NC(C)=C(C(=O)OCCc2ccc(N3CCN(C(c4ccccc4)c4ccccc4)CC3)cc2)C1c1cccc([N+](=O)[O-])c1 (centres undefined)
inactive: all assays above

Cc1coc2ccccc2c1=O
not listed: [13]
inactive: all other assays above

O=C(OCCc1ccccc1)c1ccccc1
active: [2] 27.3 µM
not listed: [6] | [9] | [11] | [12] | [15] | [19] | [20]
inactive: all other assays above

CNC(=S)NN
active: [1] 12.2 µM | [2] 6.11 µM
not listed: [7] | [12] | [14] | [15]
inactive: all other assays above

CC(C)C[C@H](NC(=O)[C@H](Cc1ccccc1)NC(=O)c1cnccn1)B(O)O
active: [1] 0.596 µM | [2] 0.0422 µM | [14] 0.89 µM | [16] 0.707 µM | [7] 0.0141 µM | [12] 0.944 µM
not listed: [6] | [15] | [17] | [18] | [20]
inactive: all other assays above

COC(=O)Nc1nc2ccc(C(=O)C3CC3)cc2[nH]1
active: [2] 8.41 µM
not listed: [7] | [14] | [15] | [16] | [20]
inactive: all other assays above

CCCCC(CC)COP(=O)(O)O (centres undefined)
not listed: [6] | [7] | [12] | [20]
inactive: all other assays above

O=[N+]([O-])c1cc[n+]([O-])cc1
active: [2] 61.1 µM
inactive: all other assays above

Nc1ccc(F)cc1F
not listed: [6] | [13] | [15]
inactive: all other assays above

O=C(/C=C/c1ccc(O)c(O)c1)O[C@@H]1C[C@@](OC(=O)/C=C/c2ccc(O)c(O)c2)(C(=O)O)C[C@@H](O)[C@@H]1O
not listed: [6] | [17]
inactive: all other assays above

Cc1cc(C)c(C)c(C)c1
not listed: [6] | [11] | [20]
inactive: all other assays above

Nc1nc(N)c2nc(CNc3ccc(C(=O)N[C@@H](CCC(=O)O)C(=O)O)cc3)cnc2n1
not listed: [6] | [7] | [8] | [9] | [10] | [12] | [16] | [17]
inactive: all other assays above

Nc1ccc(-c2ccc(F)cc2)cc1
not listed: [6] | [8] | [12] | [17] | [20]
inactive: all other assays above

Reference: PubChem BioAssay (Tox21)
